Results: PubChem BioAssay AID540333 (Southern Research Specialized Biocontainment Screening …, 2011)
Hit rate of the full screen: of about 10,000 compounds, about 320 (3.2%) were called active. No stated cut-off is given here; in the data, active means CPE inhibition mostly above about 9.1% (no sharp cut-off); inactive means mostly below about 7.2%. The list comes from a sample in which actives are over-represented; it also holds similar structures and randomly drawn compounds.

Assay: antivirals protecting cells from dengue CPE – CPE readout, HTS (AID 540333)
Details: Dengue virus CPE inhibition in host cells, at 20 µM; stronger effect = higher value

Row | Structure (SMILES) | CPE inhibition
1 | CCOC(=O)C1=NNC2(c3ccc(Cl)cc3)C(=O)N(c3ccc(C)cc3)C(=O)C12 (configuration not stated) | inactive
2 | O=C(NCC1CCCO1)C(c1cccs1)N(Cc1ccccc1Cl)C(=O)c1ccc(-c2ccccc2)[nH]1 (configuration not stated) | 16.9% (active)
3 | Cc1ccc(-c2nnc3ccc(SCC(=O)N4CCCc5ccccc54)nn23)cc1 | inactive
4 | COc1ccc(NS(=O)(=O)c2cccc(NC(=O)CCC(=O)c3ccc(Cl)cc3)c2)cc1 | 17.3% (active)
5 | COc1ccc(-n2c(SCc3ccc([N+](=O)[O-])cc3)nnc2-c2ccc(C)cc2)cc1 | 11.5% (inactive)
6 | CC(C)=NOC(=O)c1ccc(-c2ccccc2)cc1 | 0.26% (inactive)
7 | COc1ccc(NC(=O)CCC(=O)c2cccs2)cc1S(=O)(=O)Nc1ccc(Cl)cc1 | 0.325% (inactive)
8 | Cc1c(Cl)cccc1NCC(=O)Nc1ccc(Cl)cc1F | 4.37% (inactive)
9 | CCOC(=O)C(=NC1CCCCC1)NNc1cccc(C(F)(F)F)c1 | 5.4% (inactive)
10 | Cc1ccc(S(=O)(=O)Nc2ccc(NC(=O)Nc3ccc(F)cc3F)cc2)cc1 | 10.3% (inactive)
11 | NC(=O)CC[C@H](NC(=O)OCc1ccccc1)C(=O)OCc1ccc(Cl)cc1 | 0.15% (inactive)
12 | COc1ccc(/C=N/N2CCN(C3c4ccccc4-c4ccccc43)CC2)cc1OC | 0.5% (inactive)
13 | Cc1ccc(NNC(=O)C(O)(c2cccc(C(F)(F)F)c2)c2cccc(C(F)(F)F)c2)cc1 | 7.56% (inactive)
14 | CCn1c(O)c(N=NC(=O)c2ccc(CSc3nncn3C)cc2)c2ccccc21 | inactive
15 | NNC(=O)CNC(c1ccccc1)c1cc(Br)ccc1NC(=O)c1cccc(Cl)c1 (configuration not stated) | 0.305% (inactive)
16 | O=C1CC(c2ccccc2)Sc2nc(-c3ccccc3)c(-c3ccccc3)n21 (configuration not stated) | inactive
17 | Cc1nnc(SCc2cc(=O)oc3ccc4ccccc4c23)n1Cc1ccccc1 | inactive
18 | Cc1ccc2nc(-c3cccc(NS(C)(=O)=O)c3)cc(-c3ccccc3)c2c1 | 24.6% (active)
19 | COc1ccc(N(C(=O)CS(=O)CC(=O)Nc2ccc(F)cc2)C(C(=O)NC2CCCCC2)c2cccs2)cc1 (configuration not stated) | 0.1% (inactive)
20 | O=C(/C=C/c1ccc(Cl)cc1Cl)NCCSCc1ccccc1 | 0.45% (inactive)
21 | O=C1C(Cc2ccc(F)cc2)SC(=Nc2ccccc2)N1c1ccccc1 (configuration not stated) | 1.01% (inactive)

Row | Structure (SMILES) | CPE inhibition
22 | Cc1cc(C)nc(NC(=NCCc2c[nH]c3ccccc23)NC(=O)Nc2ccc(Cl)cc2)n1 | 4.91% (inactive)
23 | CC(C)c1ccccc1NC1=CC(=O)CC(C)(C)C1 | 1.06% (inactive)
24 | CC(C)C(=O)NC(=S)Nc1sc2c(c1C(N)=O)CCCC2 | inactive
25 | Cc1ccc(C2CC(=O)C=C(NCC(C)C)C2)cc1 (configuration not stated) | inactive
26 | CN(Cc1ccccc1)c1nc(CN2CCOCC2)nc2scc(-c3ccccc3)c12 | 1.83% (inactive)
27 | COC(=O)c1c(NC(=O)C2C3C=CC(CC3)C2C(=O)O)sc(C)c1C (configuration not stated) | inactive
28 | CC(=O)CSc1ccc(C(=O)O)cn1 | 0.685% (inactive)
29 | O=c1nc2s/c(=C\c3ccc(-c4ccccc4[N+](=O)[O-])o3)c(=O)n2nc1-c1ccccc1 | inactive
30 | CN(C)S(=O)(=O)n1cnc([C@@H]2[C@H]3C(=O)OC[C@@H]3C[C@@]23N=CN(Cc2ccccc2)C3=O)c1 | 0.215% (inactive)
31 | C=CCNC(=S)N/N=C/c1ccc(N(CC)Cc2ccccc2)cc1 | 28.3% (active)
32 | Cc1cccc(NC(=S)N/N=C2/CCCCc3ccccc32)c1 | 11.6% (active)
33 | CC1CCCCN1CC(=O)Nc1ccccc1Sc1ccccc1 (configuration not stated) | 18.4% (active)
34 | CC[C@@]12C(=O)N(c3ccccc3)C(=O)N1[C@H](c1ccc(Br)cc1)[C@@H]1C(=O)N(C(C)(C)C)C(=O)[C@@H]12 | 5.79% (inactive)
35 | S=C(N/N=C/c1ccc(Cl)cc1)N1CCOCC1 | inactive
36 | Cc1cc(C)c2[nH]c(=O)c(CN(Cc3cccs3)C(=S)NCc3ccco3)cc2c1 | 4.37% (inactive)
37 | O=C1CCCc2c1cc(-c1ccccc1)n2-c1ccc(O)cc1 | 1.72% (inactive)
38 | NS(=O)(=O)c1ccc(CCNC(=O)c2cc(-c3ccccc3)nc3ccccc23)cc1 | inactive
39 | O=C(NC(=S)NC(c1ccccc1)c1ccncc1)c1ccccc1 (configuration not stated) | 18.9% (active)
40 | O=C(Cn1c(COc2ccccc2)nc2ccccc21)Nc1cc(Cl)ccc1Cl | 5.49% (inactive)
41 | Cc1ccc(/C=N/n2c(C)cc(C)c(C#N)c2=O)o1 | 1.26% (inactive)
42 | O=C(O)c1ccc(NC(CSCc2ccccc2F)C(=O)O)c([N+](=O)[O-])c1 (configuration not stated) | inactive

Row | Structure (SMILES) | CPE inhibition
43 | NC(=O)CC(NC(=O)Cc1cccc2ccccc12)c1ccc(NCc2ccccc2)c([N+](=O)[O-])c1 (configuration not stated) | 2.03% (inactive)
44 | Cc1ccc(C2=[N+]([O-])C(C)(C)N(O)C2(C)C)cc1 | inactive
45 | COC(=O)c1c(NC(=O)COC(=O)[C@@H](NS(=O)(=O)c2ccccc2)C(C)C)sc2c1CCC2 | 24% (active)
46 | CCCCn1c(SCc2nc3ccccc3s2)nc2ccccc2c1=O | inactive
47 | O=S(=O)(Nc1ccc(N=Nc2ccc(O)c3ccccc23)cc1)c1ccccc1 | 10.4% (active)
48 | Cc1nnc(SCC(=O)NC(C)(C)C)n1C1CCCCC1 | inactive
49 | CC(C)(C)c1ccc(OCC(=O)N/N=C/c2ccc(N3CCOCC3)cc2)cc1 | 1.86% (inactive)
50 | O=C1[C@H]2[C@@H](c3ccc(F)cc3)N3C(=O)N(c4ccc(Br)cc4)C(=O)[C@@]3(Cc3ccc(Cl)cc3)[C@H]2C(=O)N1C1CCCCC1 | 46% (active)
51 | N/C(=N\OC(=O)Cc1ccccc1[N+](=O)[O-])c1ccncc1 | 0.175% (inactive)
52 | Cc1ccc(SCC(=O)c2c(C)[nH]c3ccccc23)cc1 | inactive
53 | CCn1c(SCc2nc3scc(-c4ccccc4)c3c(=O)[nH]2)nnc1-c1cccs1 | inactive
54 | COc1ccc2oc(=O)c(/C(C)=N/Nc3nc(-c4cc(C)ccc4C)cs3)cc2c1 | inactive
55 | CC(=O)Nc1ccc(S(=O)(=O)NCC(=O)OCC(=O)NC(=O)C2CCCCC2)cc1 | 0.165% (inactive)
56 | Cc1ccc(-c2cc(C(F)(F)F)c(C#N)c(=O)[nH]2)cc1 | 0.3% (inactive)
57 | CCOC(=O)c1sc(NC(=S)NC(=O)c2ccccc2)c(C(=O)OCC)c1C | 3.5% (inactive)
58 | O=C1c2cccc(OCC(=O)N3CCCc4ccccc43)c2CCN1Cc1ccccc1 | inactive
59 | CN(C)S(=O)(=O)c1cccc(NC(=O)COC(=O)/C=C/c2ccco2)c1 | inactive
60 | O=C(N=C1c2ccccc2CN1c1ccccc1)c1cccc([N+](=O)[O-])c1 | inactive
61 | CC1CCCCC1NC(=S)NC(=O)c1ccccc1Br (configuration not stated) | 0.915% (inactive)
62 | Cc1cccc(-n2c(C)cc(/C=C3\C(=N)N4N=C(CC(C)C)SC4=NC3=O)c2C)c1 | 0.575% (inactive)
